Laboratory results taken from PubChem BioAssay (NCI).
Where “and” joins values, the source holds several entries; their conditions need not be identical. Equal values may be shown once. This is part of a sample that, as a whole, favours compounds with a hit. Of some 83,000 tested, about 20% had one in any assay.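 Single-concentration screen, 48 h exposure, 96-well plates. Endpoint: percent growth. Below 10 = active.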 Calls of active or inactive are those of the source.

Experiments:
Experiment in all cases: NCI-60 one-dose screen, 48 h (100 = growth as untreated, 0 = no growth, -100 = all killed)
MOLT-4 leukemia = conditions: 10 µM
SR leukemia = conditions: 10 µM
RPMI-8226 leukemia = conditions: 10 µM
OVCAR-8 ovarian = conditions: 10 µM
OVCAR-5 ovarian = conditions: 10 µM
OVCAR-4 ovarian = conditions: 10 µM
SK-OV-3 ovarian = conditions: 10 µM
OVCAR-3 ovarian = conditions: 10 µM
HS 578T breast = conditions: 10 µM
NCI/ADR-RES ovarian = conditions: 10 µM
T-47D breast = conditions: 10 µM
BT-549 breast = conditions: 10 µM
SW-620 colon = conditions: 10 µM
MCF7 breast = conditions: 10 µM unless noted
HCT-116 colon = conditions: 10 µM
HCC-2998 colon = conditions: 10 µM
KM12 colon = conditions: 10 µM
IGROV1 ovarian = conditions: 10 µM
MDA-MB-435 melanoma = conditions: 10 µM

SMILES	growth (MOLT-4 leukemia)	growth (SR leukemia)	growth (RPMI-8226 leukemia)	growth (OVCAR-8 ovarian)	growth (OVCAR-5 ovarian)	growth (OVCAR-4 ovarian)	growth (SK-OV-3 ovarian)	growth (OVCAR-3 ovarian)	growth (HS 578T breast)	growth (NCI/ADR-RES ovarian)	growth (T-47D breast)	growth (BT-549 breast)	growth (SW-620 colon)	growth (MCF7 breast)	growth (HCT-116 colon)	growth (HCC-2998 colon)	growth (KM12 colon)	growth (IGROV1 ovarian)	growth (MDA-MB-435 melanoma)
COC12c3c(C)cc(O)c4c(=O)occ(c34)C(=O)C1C13COC(=O)c4c(O)cc(C)c(c41)C(=O)C2C3OC(C)=O (stereo unspecified)	102% (inactive)	92.4% (inactive)	90.6% (inactive)	105% (inactive)	91.4% (inactive)	100% (inactive)	93.4% (inactive)	105% (inactive)	112% (inactive)	97.1% (inactive)	94% (inactive)	96.2% (inactive)	99.7% (inactive)	89.5% (inactive)	99.1% (inactive)	97.3% (inactive)	103% (inactive)	–	–
Cc1cc(C)c(C[N+](C)(C)C)c(C)c1C	3.91% (active)	7.44% (active)	-18.4% (active)	6.43% (active)	10.1% (inactive)	8.09% (active)	7.37% (active)	11.4% (inactive)	–	4.96% (active)	-0.376% (active)	7.59% (active)	8.53% (active)	-10.7% (active)	7.93% (active)	–	7.87% (active)	7.5% (active)	9.06% (active)
COc1cc2c(cc1OC)C13CCN4CC5=CCOC6CC(=O)N2C1C6C5CC43 (stereo unspecified)	109% (inactive) and 86.6% (inactive)	82% (inactive)	56.5% (inactive)	99.7% (inactive) and 113% (inactive)	98.2% (inactive) and 83.9% (inactive)	113% (inactive) and 102% (inactive)	101% (inactive) and 114% (inactive)	115% (inactive) and 107% (inactive)	–	116% (inactive) and 66.9% (inactive)	96.9% (inactive) and 109% (inactive)	90.3% (inactive)	115% (inactive) and 106% (inactive)	94.8% (inactive) and 98.6% (inactive)	99.4% (inactive) and 102% (inactive)	-56.9% (active)	101% (inactive) and 100% (inactive)	106% (inactive)	–
CCOP(=O)(OCC)C(O)c1ccccc1Cl (stereo unspecified)	97.8% (inactive)	93.2% (inactive)	102% (inactive)	100% (inactive)	87.2% (inactive)	106% (inactive)	96.5% (inactive)	99.5% (inactive)	–	103% (inactive)	89.1% (inactive)	109% (inactive)	99.2% (inactive)	103% (inactive)	98.8% (inactive)	102% (inactive)	103% (inactive)	93.5% (inactive)	–
CN(CCCl)c1ccc(/C=C/C2=[N+](C)c3ccccc3C2(C)C)cc1	-13.1% (active)	12.3% (inactive)	10.6% (inactive)	13.1% (inactive)	70.8% (inactive)	37.6% (inactive)	-3.38% (active)	-10.6% (active)	–	105% (inactive)	29.3% (inactive)	20.7% (inactive)	19.8% (inactive)	14.9% (inactive)	7.48% (active)	26% (inactive)	12.6% (inactive)	35.1% (inactive)	–
COc1cc(/C=C/[N+](=O)[O-])cc(OC)c1OC	8.23% (active)	-17.7% (active)	-27.6% (active)	1.78% (active)	23% (inactive)	34.2% (inactive)	89.9% (inactive)	-30.9% (active)	–	27.3% (inactive)	13.1% (inactive)	40.6% (inactive)	-50.5% (active)	6.55% (active)	-19.2% (active)	-19.9% (active)	18.2% (inactive)	-22% (active)	–
COc1ccc(/C=C\[N+](=O)[O-])cc1OC	85.7% (inactive) and 65.5% (inactive)	16.6% (inactive) and -16.1% (active)	20.7% (inactive) and -31.7% (active)	73.9% (inactive) and 75.7% (inactive)	110% (inactive) and 79.4% (inactive)	73.7% (inactive) and 80.5% (inactive)	106% (inactive) and 95.9% (inactive)	55.6% (inactive) and 37% (inactive)	–	91.3% (inactive) and 86.9% (inactive)	62.8% (inactive) and 42.3% (inactive)	92% (inactive) and 70.3% (inactive)	37.7% (inactive) and 55.6% (inactive)	12.6% (inactive) and 16.4% (inactive)	13.2% (inactive) and 0.137% (active)	61% (inactive) and 54.3% (inactive)	33.7% (inactive) and 57.2% (inactive)	-5.78% (active) and 59.2% (inactive)	–
COc1cc(/C=C/[N+](=O)[O-])cc(Br)c1OC	10% (inactive)	-5.8% (active)	-15.7% (active)	31.2% (inactive)	65.4% (inactive)	60.3% (inactive)	94.7% (inactive)	69.9% (inactive)	–	60.2% (inactive)	16.3% (inactive)	8.15% (active)	–	8.38% (active)	-91.7% (active)	-90.9% (active)	15.2% (inactive)	1.74% (active)	11% (inactive)
O=C(CBr)Nc1ccc(Cl)cc1	20.7% (inactive)	-28.8% (active)	73.4% (inactive)	96.6% (inactive)	66.6% (inactive)	89.2% (inactive)	108% (inactive)	68.9% (inactive)	115% (inactive)	94.5% (inactive)	67.8% (inactive)	116% (inactive)	9.26% (active)	45% (inactive)	54.4% (inactive)	112% (inactive)	102% (inactive)	–	–
Oc1ccccc1-c1ccccc1	90.1% (inactive) and 93.8% (inactive)	92% (inactive) and 87.9% (inactive)	98.7% (inactive) and 93.2% (inactive)	100% (inactive) and 98% (inactive)	105% (inactive) and 109% (inactive)	108% (inactive) and 104% (inactive)	92.2% (inactive) and 102% (inactive)	103% (inactive) and 116% (inactive)	–	99.9% (inactive) and 110% (inactive)	94% (inactive)	111% (inactive) and 96.9% (inactive)	109% (inactive) and 103% (inactive)	98.1% (inactive) and 94.1% (inactive)	109% (inactive) and 96.6% (inactive)	92.7% (inactive)	102% (inactive) and 109% (inactive)	97.9% (inactive) and 107% (inactive)	107% (inactive) and 111% (inactive)
CCCCCCCC[N+]12CN3CN(CN(C3)C1)C2	120% (inactive)	92.7% (inactive)	90.1% (inactive)	101% (inactive)	96.5% (inactive)	99.2% (inactive)	103% (inactive)	97.9% (inactive)	–	98.9% (inactive)	–	94.4% (inactive)	89.7% (inactive)	91.4% (inactive)	93.6% (inactive)	98.3% (inactive)	98.4% (inactive)	108% (inactive)	–
O=[N+]([O-])/C=C/c1ccc(Cl)cc1[N+](=O)[O-]	2.69% (active)	4.94% (active)	-11.3% (active)	17.8% (inactive)	75.2% (inactive)	10% (active)	99.2% (inactive)	-31.5% (active)	–	32.1% (inactive)	-6.41% (active)	–	-90.2% (active)	-69.2% (active)	-100% (active)	105% (inactive)	29.1% (inactive)	17.8% (inactive)	76.8% (inactive)
CC(C)c1cc([N+](=O)[O-])cc([N+](=O)[O-])c1O	98.2% (inactive)	94.3% (inactive)	116% (inactive)	104% (inactive)	107% (inactive)	115% (inactive)	100% (inactive)	105% (inactive)	–	97.3% (inactive)	97.3% (inactive)	96.4% (inactive)	100% (inactive)	93.3% (inactive)	103% (inactive)	87.4% (inactive)	88.1% (inactive)	111% (inactive)	–
[O-][n+]1ccccc1S	32.1% (inactive)	7.55% (active)	5.89% (active)	17.2% (inactive)	59.1% (inactive)	36.2% (inactive)	91.1% (inactive)	16.9% (inactive)	–	37% (inactive)	53.4% (inactive)	93.5% (inactive)	42% (inactive)	25.3% (inactive)	-9.38% (active)	76.7% (inactive)	46.5% (inactive)	6.4% (active)	53.8% (inactive)
O=[N+]([O-])c1ccc(N(CCO)CCO)c2c1no[n+]2[O-]	-24.4% (active)	–	-53.7% (active)	2.5% (active)	18.5% (inactive)	-25.8% (active)	-35.8% (active)	-65.9% (active)	-30.8% (active)	18.3% (inactive)	-14.9% (active)	-61.3% (active)	0.768% (active)	6.05% (active)	-68.3% (active)	-46.9% (active)	-40.1% (active)	–	–
COc1ccccc1/C=C/[N+](=O)[O-]	53.3% (inactive)	-11.9% (active)	–	63.3% (inactive)	85.6% (inactive)	–	113% (inactive)	49.9% (inactive)	79% (inactive)	91.4% (inactive)	50.7% (inactive)	82.4% (inactive)	58.8% (inactive)	28.8% (inactive)	36.2% (inactive)	88.7% (inactive)	65.9% (inactive)	53% (inactive)	–
